Structures are written as SMILES. Records with an inconclusive call do not appear. Calls of active or inactive are those of the source. Unless noted, no stated cut-off is given here; in the data, active means percent of DMSO control GFP below about 86%; inactive means the rest, inconclusive results apart.

The results in this text go back to PubChem BioAssay.

Assay [1] can be described thus: yeast TOR pathway RPL19A-GFP modulators, primary screen, cell-based, S. cerevisiae, multiplex flow cytometry (AID 1862).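 Further: lower values mimic rapamycin by blocking the RPL19A rise seen in DMSO cells.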 Conditions: S. cerevisiae RPL19A-GFP strain, flow cytometry fluorescence, 3 h; at 10 µM; stronger effect = lower value.
Assay [2] can be described thus: modulators of MEP2-GFP levels in yeast, primary screen, S. cerevisiae, multiplex flow cytometry (AID 1867;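 active means GFP response, as percent of the DMSO control, above the screen-wide mean plus 3 SD, about 139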;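 further: median GFP channel fluorescence of barcode-gated MEP2-GFP cells measured by flow cytometry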). Particulars: S. cerevisiae MEP2-GFP strain, 3 h, at 10 µM, stronger effect = higher value, 100% means same as DMSO wells. On the technique in general: A flow cytometer gives signals particle by particle.
Assay [3] in a line: modulators of CIT2-GFP expression in yeast, primary screen, S. cerevisiae, GFP fusion, multiplex flow cytometry (AID 1870;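 active means percent response above a set limit, the screen-wide mean plus 3 SD, cut at about 130% in these data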;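 further: barcoded CIT2-GFP strain pooled with four other GFP strains with rapamycin as positive control; median GFP fluorescence per well over plate mean of DMSO wells so 100% = DMSO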). Conditions: 3 h, at 10 µM, stronger effect = higher value.
A short description of assay [4]: modulators of LAP4-GFP expression in yeast, primary screen, S. cerevisiae, multiplex flow cytometry (AID 1873;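 active means GFP signal, as percent of the solvent control, above the screen mean plus 3 SD, about 149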). Particulars: 3 h, at 10 µM, stronger effect = higher value.
The nature of assay [5]: modulators of AGP1-GFP expression in yeast TOR pathway, primary screen, cell-based, multiplex flow cytometry, S. cerevisiae (AID 1887;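 active means GFP signal above the screen-wide mean plus 3 SD, that is over about 124.5% of the solvent control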;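 further: AGP1-GFP fusion strain of S. cerevisiae within a five-strain barcoded multiplex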). Conditions: 3 h, at 10 µM, stronger effect = higher value.
The nature of assay [6]: inhibitors of CD8+ T cell-vesicle binding, pilot screen, LFA-1/ICAM-1 modulator project, MLPCN validation set, flow cytometry (AID 2523;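 active means response below a set limit, under 55% cells CD8-positive and vesicle-bound, and CD8 cells' 90th-percentile brightness under 279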;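 on vesicle binding response: mean PE anti-B7-1 fluorescence of CD8+ cells relative to row control; 100% = QL9-loaded vesicles with DMSO vehicle in the same plate row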). Particulars: 2C mouse CD8+ T cells, at 7 µM, stronger effect = lower value; double positive events: measured here: CD8+/vesicle+ event percentage.
Assay [7] deals with Integrin beta-1 (Homo sapiens) + Integrin alpha-4 (Homo sapiens) (UniProt P13612+P05556). Put plainly: inhibition of HUTS-21 binding to VLA-4, pilot screen, VLA-4 allosteric modulator project, U937 cells, HUTS-21 mAb, flow cytometry, validation set (AID 2674;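 active means inhibition above 50%, about 3 SD of the validation set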;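 further: antibody binding induced by the VLA-4 ligand LDV present at three times its Kd; 0% = LDV ligand with antibody and no compound and 100% = antibody without LDV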). Conditions: HUTS-21 LIBS mAb binding, at 6.7 µM, stronger effect = higher value, binding induced by LDV ligand.
Sequence of Integrin beta-1 (Homo sapiens) + Integrin alpha-4 (Homo sapiens) (P05556 whole entry, looked up): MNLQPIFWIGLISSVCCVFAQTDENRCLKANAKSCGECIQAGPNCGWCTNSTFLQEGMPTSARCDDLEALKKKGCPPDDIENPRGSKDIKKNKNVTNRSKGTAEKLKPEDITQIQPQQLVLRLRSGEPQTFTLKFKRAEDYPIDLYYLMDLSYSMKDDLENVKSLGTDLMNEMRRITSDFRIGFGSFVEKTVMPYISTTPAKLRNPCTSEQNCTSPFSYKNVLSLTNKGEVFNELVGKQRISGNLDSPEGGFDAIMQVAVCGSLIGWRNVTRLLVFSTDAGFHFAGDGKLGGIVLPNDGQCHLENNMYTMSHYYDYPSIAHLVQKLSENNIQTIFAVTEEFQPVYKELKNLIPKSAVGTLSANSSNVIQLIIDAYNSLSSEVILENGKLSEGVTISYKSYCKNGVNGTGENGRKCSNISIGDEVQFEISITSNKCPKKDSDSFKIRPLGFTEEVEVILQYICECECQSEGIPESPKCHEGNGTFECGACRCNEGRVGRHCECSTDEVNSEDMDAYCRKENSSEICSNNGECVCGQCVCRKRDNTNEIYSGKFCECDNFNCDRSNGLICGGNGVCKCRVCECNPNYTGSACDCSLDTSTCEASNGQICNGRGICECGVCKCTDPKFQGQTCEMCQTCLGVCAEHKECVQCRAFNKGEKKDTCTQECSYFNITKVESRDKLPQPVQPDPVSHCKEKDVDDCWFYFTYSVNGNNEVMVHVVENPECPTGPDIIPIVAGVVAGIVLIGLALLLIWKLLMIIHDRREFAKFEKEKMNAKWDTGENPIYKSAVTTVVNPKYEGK
Sequence of Integrin beta-1 (Homo sapiens) + Integrin alpha-4 (Homo sapiens) (P13612 whole entry, looked up): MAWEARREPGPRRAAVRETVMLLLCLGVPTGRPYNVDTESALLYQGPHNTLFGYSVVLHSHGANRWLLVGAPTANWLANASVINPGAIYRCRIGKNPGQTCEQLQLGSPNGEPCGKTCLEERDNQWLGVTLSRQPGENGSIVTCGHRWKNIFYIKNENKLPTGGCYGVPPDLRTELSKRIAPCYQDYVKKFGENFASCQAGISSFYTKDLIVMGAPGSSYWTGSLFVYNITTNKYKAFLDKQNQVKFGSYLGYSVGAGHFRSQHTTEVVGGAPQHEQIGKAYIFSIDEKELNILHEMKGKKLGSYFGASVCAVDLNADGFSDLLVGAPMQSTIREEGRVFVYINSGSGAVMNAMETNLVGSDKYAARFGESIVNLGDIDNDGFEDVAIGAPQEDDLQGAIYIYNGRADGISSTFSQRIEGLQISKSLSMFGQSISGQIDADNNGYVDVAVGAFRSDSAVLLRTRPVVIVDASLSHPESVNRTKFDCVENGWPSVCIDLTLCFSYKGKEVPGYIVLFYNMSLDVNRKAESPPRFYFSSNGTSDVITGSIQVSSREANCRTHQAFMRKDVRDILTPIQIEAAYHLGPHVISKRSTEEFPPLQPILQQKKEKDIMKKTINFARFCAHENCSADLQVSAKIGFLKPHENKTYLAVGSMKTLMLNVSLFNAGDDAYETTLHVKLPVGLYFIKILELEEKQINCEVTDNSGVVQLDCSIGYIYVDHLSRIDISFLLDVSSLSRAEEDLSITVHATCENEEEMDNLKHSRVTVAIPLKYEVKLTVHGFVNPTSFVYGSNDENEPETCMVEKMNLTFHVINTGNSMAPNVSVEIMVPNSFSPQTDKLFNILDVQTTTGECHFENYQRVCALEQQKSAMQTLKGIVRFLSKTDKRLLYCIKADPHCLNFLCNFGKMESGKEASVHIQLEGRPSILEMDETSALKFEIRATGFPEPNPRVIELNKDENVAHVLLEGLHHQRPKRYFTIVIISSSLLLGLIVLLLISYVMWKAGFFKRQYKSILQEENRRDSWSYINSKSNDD
Assay [8] in a line: superoxide lowering in aged yeast cells, pilot screen, validation compound set (AID 2706;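 active means superoxide response below 65% of plate, a cut near 3 SD across the whole screen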;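 further: yeast exposed to compound for one week at 30 degrees C before staining; 100% = mean of all compound wells on the same plate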). Conditions: S. cerevisiae aging, superoxide DHE fluorescence; at 10 µM; stronger effect = lower value.
For assay [9], the target named is Beta-adrenergic receptor kinase 1 (Homo sapiens) (UniProt P25098). Put plainly: GRK2 binders displacing RNA aptamer, biochemical, validation, human GRK2, bead flow cytometry (AID 488806;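 active means aptamer binding inhibition above 30%, about 3 SD of noise from non-fluorescent compounds; inactive means inhibition at or below 30%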). Particulars: bead-bound GRK2, FAM-aptamer displacement, at 10 µM, stronger effect = higher value.
Sequence of Beta-adrenergic receptor kinase 1 (Homo sapiens) (P25098 whole entry, looked up): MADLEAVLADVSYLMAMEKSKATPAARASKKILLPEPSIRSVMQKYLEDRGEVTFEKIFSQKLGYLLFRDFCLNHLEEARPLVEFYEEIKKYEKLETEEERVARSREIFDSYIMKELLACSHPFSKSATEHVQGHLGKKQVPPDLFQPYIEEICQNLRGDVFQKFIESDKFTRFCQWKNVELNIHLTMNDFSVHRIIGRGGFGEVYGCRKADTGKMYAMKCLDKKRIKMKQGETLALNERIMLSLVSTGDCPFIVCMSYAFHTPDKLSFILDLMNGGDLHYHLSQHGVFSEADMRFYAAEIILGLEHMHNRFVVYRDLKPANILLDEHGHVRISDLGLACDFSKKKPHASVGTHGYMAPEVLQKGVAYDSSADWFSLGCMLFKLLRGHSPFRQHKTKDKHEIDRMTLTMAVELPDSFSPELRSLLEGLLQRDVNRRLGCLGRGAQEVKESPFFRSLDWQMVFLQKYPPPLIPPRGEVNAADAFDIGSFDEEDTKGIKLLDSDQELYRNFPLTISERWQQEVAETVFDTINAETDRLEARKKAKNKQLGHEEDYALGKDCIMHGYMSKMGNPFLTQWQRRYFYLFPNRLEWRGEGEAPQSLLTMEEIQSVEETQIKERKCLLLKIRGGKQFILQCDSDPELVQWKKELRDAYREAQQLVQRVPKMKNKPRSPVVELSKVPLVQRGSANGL
Assay [10] concerns the target Beta-2 adrenergic receptor (Homo sapiens) (UniProt P07550). In words: beta2AR agonists driving receptor internalization, pilot screen, cell-based, FAP fluorogen, flow cytometry, validation set (AID 504459;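 active means percent response above 42, roughly 3 SD of non-fluorescent test compounds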;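 further: agonist-driven loss of surface beta2AR via internalization measured by FAP dye flow cytometry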). Conditions: Am2.2-beta2AR cells, FAP surface receptor flow cytometry; at 10 µM; stronger effect = higher value.
Assay [11] deals with AP-2 complex subunit beta (Homo sapiens) (UniProt P63010). Put plainly: inhibitors of arrestin peptide binding to AP2, pilot screen, biochemical, validation set, GST-AP2 beads, flow cytometry (AID 504541;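 active means inhibition above 54%, about 3 SD of non-fluorescent compounds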;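 further: AP2 carries R879A mutation and is captured from E. coli lysate; bead-bound FITC arrestin peptide fluorescence measuring arrestin peptide binding to AP2; 0% = DMSO wells and 100% = excess unlabeled arrestin peptide control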). Particulars: FITC arrestin peptide, at 10 µM, stronger effect = higher value, AP2 beta2 appendage fragment, R879A mutant.
Sequence of AP-2 complex subunit beta (Homo sapiens) (P63010 whole entry, looked up, the tested form may be a part, one chain of several): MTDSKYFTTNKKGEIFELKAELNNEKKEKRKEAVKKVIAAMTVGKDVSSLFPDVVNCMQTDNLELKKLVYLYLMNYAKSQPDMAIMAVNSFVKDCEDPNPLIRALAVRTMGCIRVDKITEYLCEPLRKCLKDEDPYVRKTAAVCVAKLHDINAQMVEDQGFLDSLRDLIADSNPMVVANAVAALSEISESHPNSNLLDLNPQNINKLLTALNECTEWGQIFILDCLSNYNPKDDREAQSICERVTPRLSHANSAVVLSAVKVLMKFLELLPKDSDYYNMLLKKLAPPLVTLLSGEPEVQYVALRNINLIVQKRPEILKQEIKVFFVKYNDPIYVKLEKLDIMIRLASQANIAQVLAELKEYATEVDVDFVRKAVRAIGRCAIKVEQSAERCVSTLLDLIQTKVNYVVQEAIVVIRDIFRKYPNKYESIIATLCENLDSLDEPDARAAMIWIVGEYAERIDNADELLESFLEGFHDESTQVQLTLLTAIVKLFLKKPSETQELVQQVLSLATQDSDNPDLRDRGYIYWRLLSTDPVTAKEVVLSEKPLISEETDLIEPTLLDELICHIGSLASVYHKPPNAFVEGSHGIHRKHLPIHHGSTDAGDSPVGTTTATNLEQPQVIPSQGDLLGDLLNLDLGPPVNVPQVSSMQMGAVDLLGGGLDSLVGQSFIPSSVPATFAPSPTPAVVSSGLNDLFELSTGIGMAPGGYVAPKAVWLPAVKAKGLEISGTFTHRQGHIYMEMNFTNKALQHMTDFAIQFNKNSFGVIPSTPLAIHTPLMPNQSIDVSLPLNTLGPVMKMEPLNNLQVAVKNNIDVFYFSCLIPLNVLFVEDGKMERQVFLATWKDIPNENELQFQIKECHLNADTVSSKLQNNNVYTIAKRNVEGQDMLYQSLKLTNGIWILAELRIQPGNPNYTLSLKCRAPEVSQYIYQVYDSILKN
Assay [12] in a line: yeast V-ATPase proton transport modulators, S. cerevisiae, pHLuorin, HTS validation (AID 504600; in the data active means response above about 15%;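 further: plate controls were DMSO for no effect and reference compound for full effect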). Particulars: S. cerevisiae pHLuorin cytosolic pH, at 10 µM, stronger effect = higher value.
In assay [13] the test system is anti-desmoglein-3 scFv antibody binding to human DSG3. In words: inhibitors of anti-DSG3 scFv binding to DSG3, pilot screen, biochemical, validation compound set, bead-based, flow cytometry (AID 588368;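 active means binding below the plate cutoff, the plate median minus 3 SD, with a reading above zero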;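 further: signal is the median channel fluorescence of bead-bound GFP antibody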). Particulars: Protein G beads, DSG3-Fc, scFv-GFP binding, at 10 µM, stronger effect = lower value.
Assay [14] is described as follows: inhibitors of fungal efflux pumps CDR1, CDR2, MDR1, pilot screen, validation compound set, multiplex, phenotypic (AID 588506;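 active means efflux inhibition above 0.42, the validation set average plus 4 SD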;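 further: Nile Red retained in cells so higher fluorescence means more efflux inhibition; 0 = negative control wells and 1 = enniatin B 25 µM full block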). Particulars: S. cerevisiae pump-expressing triplex, Nile Red efflux flow cytometry; at 10 µM; stronger effect = higher value; the pumps come from Candida albicans.
Assay [15] deals with ATP-binding cassette sub-family B member 6 (Homo sapiens) (UniProt Q9NP58). In words: ABCB6 transporter inhibitors, pilot screen, K562-ABCB6 cells, flow cytometry, validation set (AID 588550;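 active means inhibition above the screen-wide mean plus 3 SD, about 51%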;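 further: 0% = DMSO wells and 100% = benzethonium chloride 70 µM positive control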). Conditions: K562-ABCB6 porphyrin accumulation, 1 h, at 10 µM, stronger effect = higher value.
Sequence of ATP-binding cassette sub-family B member 6 (Homo sapiens) (Q9NP58 whole entry, looked up): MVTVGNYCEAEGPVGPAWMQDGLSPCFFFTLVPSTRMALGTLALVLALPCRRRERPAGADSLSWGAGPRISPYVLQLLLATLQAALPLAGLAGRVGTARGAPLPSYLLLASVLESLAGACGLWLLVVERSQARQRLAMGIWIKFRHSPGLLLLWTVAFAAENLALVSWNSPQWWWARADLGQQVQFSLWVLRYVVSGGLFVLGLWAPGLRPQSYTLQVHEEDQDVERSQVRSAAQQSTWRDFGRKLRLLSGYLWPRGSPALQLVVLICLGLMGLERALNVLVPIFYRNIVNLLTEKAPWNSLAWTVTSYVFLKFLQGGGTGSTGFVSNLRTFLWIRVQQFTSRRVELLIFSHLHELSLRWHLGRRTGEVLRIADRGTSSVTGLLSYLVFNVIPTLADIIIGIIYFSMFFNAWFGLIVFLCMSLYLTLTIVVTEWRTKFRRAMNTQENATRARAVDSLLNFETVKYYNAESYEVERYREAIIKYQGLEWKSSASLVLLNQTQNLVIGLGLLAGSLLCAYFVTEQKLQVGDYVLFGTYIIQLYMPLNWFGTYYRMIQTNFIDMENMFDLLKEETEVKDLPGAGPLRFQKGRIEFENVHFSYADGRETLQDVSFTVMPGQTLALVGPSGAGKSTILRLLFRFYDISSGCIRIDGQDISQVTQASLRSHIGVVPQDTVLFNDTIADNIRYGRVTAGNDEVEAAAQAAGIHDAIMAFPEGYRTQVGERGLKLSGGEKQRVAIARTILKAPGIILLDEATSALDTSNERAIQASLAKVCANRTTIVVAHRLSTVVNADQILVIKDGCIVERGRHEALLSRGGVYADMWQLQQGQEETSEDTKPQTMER
Assay [16] can be described thus: promoters of myeloid differentiation in arrested cells, primary screen, cell-based, GFP/MAC1 double positive, flow cytometry, validation set (AID 588685;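 active means differentiation response of at least 50%, scaled between solvent and reference control, from cells with both markers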;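 further: compound exposure lasts four days before antibody staining and flow analysis; 0% = DMSO wells and 100% = 5 µM fulvestrant positive control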). Particulars: ER-HoxA9 marrow cells, stronger effect = higher value, normalized: vehicle 0, fulvestrant 100.

Sequence of Beta-2 adrenergic receptor (Homo sapiens) (P07550 whole entry, looked up): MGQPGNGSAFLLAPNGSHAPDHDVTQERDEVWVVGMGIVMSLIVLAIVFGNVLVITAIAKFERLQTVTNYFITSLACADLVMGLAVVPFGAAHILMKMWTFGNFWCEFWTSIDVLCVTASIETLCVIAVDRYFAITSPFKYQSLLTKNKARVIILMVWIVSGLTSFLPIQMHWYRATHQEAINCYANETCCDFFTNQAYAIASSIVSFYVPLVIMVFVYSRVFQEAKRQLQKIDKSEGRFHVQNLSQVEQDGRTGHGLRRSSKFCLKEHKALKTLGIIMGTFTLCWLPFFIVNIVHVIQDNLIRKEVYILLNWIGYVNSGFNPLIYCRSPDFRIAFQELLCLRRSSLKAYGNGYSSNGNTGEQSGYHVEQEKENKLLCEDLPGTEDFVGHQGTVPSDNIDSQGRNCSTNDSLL

On to `CCN(CC)c1ccc([C@H]2[C@@H]3CCCC[C@]3(O)CCN2CC(=O)NCc2ccco2)cc1`, for which the percent of DMSO control GFP in [1] is 97.4% (inactive). For the same molecule, the GFP response vs DMSO in assay [2] is 108% (inactive); in [4], 121% (inactive). For the same molecule, the percent response of DMSO control in assay [3] was 91% (inactive). The GFP response, % of DMSO in assay [5] is 98.5% (inactive). Also, the double positive events in [6] was determined as 60.3%. Besides, the vesicle binding response in [6] was 190% (inactive). Further, the inhibition in assay [7] is -25% (inactive); in assay [11], -7.96% (inactive); in [15] it was 8% (inactive). In assay [8], the superoxide response (% of plate) was 95.1% (inactive). Further, the aptamer binding inhibition in assay [9] is 4% (inactive). For the same molecule, the values for the response in [10] and in [12] were 47.5% (active) and 25.9% (active), respectively. Also, the binding (% of control) in assay [13] was 99.5% (inactive). The efflux inhibition (fraction of control) in assay [14] is 0.33 (inactive). Also, in assay [16], the differentiation response is -7.2% (inactive).
As for `CCNC1=C(Cl)C(=O)c2ccccc2C1=O`, the percent of DMSO control GFP in assay [1] was 104% (inactive). Also, the GFP response vs DMSO is 104% (inactive) in assay [2] and 127% (inactive) in assay [4]. The percent response of DMSO control in [3] is 91.8% (inactive). Moreover, the GFP response, % of DMSO in assay [5] was 113% (inactive). The double positive events in [6] is 59.8%. Further, in assay [6], the vesicle binding response is 159% (inactive). Further, the figures for the inhibition in [7], in assay [11] and in [15] were 21% (inactive), -22.4% (inactive) and -12% (inactive), respectively. Besides, the superoxide response (% of plate) in assay [8] is 229% (inactive). The aptamer binding inhibition in assay [9] is 3% (inactive). Also, the response was -20% (inactive) in assay [10] and 1.03% (inactive) in [12]. Further, in assay [13], the binding (% of control) was 104% (inactive). The efflux inhibition (fraction of control) in assay [14] is -0.09 (inactive). Moreover, in assay [16], the differentiation response is 0.92% (inactive).
Turning to `COc1cc(C(=O)N/C(=C\c2cn(C)c3ccccc23)C(=O)NCCCO)cc(OC)c1OC`, the percent of DMSO control GFP in [1] is 102% (inactive). The results for the GFP response vs DMSO in [2] and in [4] were 94.1% (inactive) and 75.2% (inactive), respectively. Moreover, in assay [3], the percent response of DMSO control was 107% (inactive). In addition, in [5], the GFP response, % of DMSO is 88% (inactive). The molecule also had a double positive events in [6] of 56.3%. In addition, the vesicle binding response in assay [6] is 215% (inactive). Also, the figures for the inhibition in assay [7], in assay [11] and in assay [15] were 11.9% (inactive), -0.03% (inactive) and 7% (inactive), respectively. For the same molecule, the superoxide response (% of plate) in assay [8] was 99.7% (inactive). Moreover, the aptamer binding inhibition in assay [9] was 2% (inactive). The response in assay [10] was 5% (inactive); in assay [12], 11.1% (inactive). Further, the binding (% of control) in [13] is 100% (inactive). Also, in assay [14], the efflux inhibition (fraction of control) is 0.3 (inactive). In assay [16], the differentiation response was -15.2% (inactive).
Regarding `O=C(NC(=S)Nc1ccc(N2CCN(C(=O)c3ccccc3)CC2)cc1)c1cccs1`, the percent of DMSO control GFP in [1] is 96.3% (inactive). Moreover, the figures for the GFP response vs DMSO in assay [2] and in assay [4] were 126% (inactive) and 77% (inactive), respectively. The percent response of DMSO control in assay [3] was 116% (inactive). For the same molecule, the GFP response, % of DMSO in assay [5] is 96.1% (inactive). For the same molecule, in assay [6], the double positive events was found to be 51.4%. Besides, the vesicle binding response in assay [6] was 106% (inactive). Besides, the inhibition in [7] is -4.21% (inactive); in [11], -3.24% (inactive); in assay [15], 13% (inactive). In addition, the superoxide response (% of plate) in [8] is 101% (inactive). For the same molecule, the aptamer binding inhibition in assay [9] was 0% (inactive). For the same molecule, the response in assay [10] is -15.7% (inactive); in assay [12], 1.01% (inactive). Further, in assay [13], the binding (% of control) was 107% (inactive). The efflux inhibition (fraction of control) in [14] is -0.28 (inactive). For the same molecule, in assay [16], the differentiation response is -0.82% (inactive).

As a reminder, the inhibition is the relative decrease from the control value, in per cent.
